# Source: PubChem BioAssay
# RECQ1 inh-1: qHTS Assay for Inhibitors of RecQ-Like Dna Helicase 1 (RECQ1); ATP-dependent DNA helicase Q1 (Homo sapiens), P46063; RECQ1 DNA unwinding, red fluorescence kinetic read; Potency, µM (titrated, usually from 57.3 µM), most hits filed as inhibitors; hit rate 0.54% among 240,000; AID 2549, 2010; further: nearly all actives have a fitted effect of over 30% in size
#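 50 nM RECQ1T1 preincubated 15 min with compound in Tris pH 8.0 buffer with MgCl2, DTT, Tween-20 and 2.5 ug/ml poly(dI-dC); started with 200 nM TAMRA/BHQ-2 forked duplex and 2 mM ATP. Unwinding read as fluorescence (525/598 nm), two reads 2 h apart.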
# APEX1 inh: qHTS Assay for Inhibitors of the Human Apurinic/apyrimidinic Endonuclease 1 (APE1); DNA repair nuclease/redox regulator APEX1 (Homo sapiens), P27695; recombinant APE1, TAMRA/BHQ-2 abasic DNA cleavage fluorescence; Potency, µM (series often up to 65.8 µM), hits mostly inhibitors; hit rate 0.35% among 350,000; AID 2517, 2012; further: nearly all actives have a fitted effect of over 55% in size
#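 Substrate: short duplex with […] THF abasic site, 5'-TAMRA and 3'-BHQ-2, 50 nM final. APE1 at 0.75 nM, preincubated 15 min RT with compound. Fluorescence increase from first to third read measured activity.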
# KDM4E inh: qHTS Assay for Inhibitors of Human Jumonji Domain Containing 2E (JMJD2E). hit rate 1.6% among 230,000. JMJD2E catalytic domain, FDH-coupled NADH fluorescence (FDH is formaldehyde dehydrogenase). Potency, µM (top dose mostly 57.1 µM), actives largely listed as inhibitors; active means well fitted inhibition curve with a large enough effect, not every such curve was filed as active; inconclusive means small, poorly fitted or top-dose-only effect, or another doubt; inactive means no such curve, though single readings can be large or run the other way; further: nearly all actives have a fitted effect of over 50% in size
# BLM helicase inh: qHTS Assay for Inhibitors of Bloom's syndrome helicase (BLM); RecQ-like DNA helicase BLM (Homo sapiens), P54132; recombinant BLM DNA unwinding, fluorescence dequenching; Potency, µM (doses to about 56.1 µM), hits mostly inhibitors; hit rate 0.2% among 350,000; further: nearly all actives have a fitted effect of over 35% in size
# TDP1 inh: qHTS Assay for Inhibitors of Tyrosyl-DNA Phosphodiesterase (TDP1); Tyrosyl-DNA phosphodiesterase 1 (Homo sapiens), Q9NUW8; recombinant TDP1, AlphaScreen DNA substrate cleavage; Potency, µM (titrated, usually from 130 µM), hits mostly inhibitors; hit rate 0.28% among 350,000; AID 485290, 2010; further: nearly all actives have a fitted effect of over 40% in size
# Target sequence (Q9NUW8 whole entry, looked up): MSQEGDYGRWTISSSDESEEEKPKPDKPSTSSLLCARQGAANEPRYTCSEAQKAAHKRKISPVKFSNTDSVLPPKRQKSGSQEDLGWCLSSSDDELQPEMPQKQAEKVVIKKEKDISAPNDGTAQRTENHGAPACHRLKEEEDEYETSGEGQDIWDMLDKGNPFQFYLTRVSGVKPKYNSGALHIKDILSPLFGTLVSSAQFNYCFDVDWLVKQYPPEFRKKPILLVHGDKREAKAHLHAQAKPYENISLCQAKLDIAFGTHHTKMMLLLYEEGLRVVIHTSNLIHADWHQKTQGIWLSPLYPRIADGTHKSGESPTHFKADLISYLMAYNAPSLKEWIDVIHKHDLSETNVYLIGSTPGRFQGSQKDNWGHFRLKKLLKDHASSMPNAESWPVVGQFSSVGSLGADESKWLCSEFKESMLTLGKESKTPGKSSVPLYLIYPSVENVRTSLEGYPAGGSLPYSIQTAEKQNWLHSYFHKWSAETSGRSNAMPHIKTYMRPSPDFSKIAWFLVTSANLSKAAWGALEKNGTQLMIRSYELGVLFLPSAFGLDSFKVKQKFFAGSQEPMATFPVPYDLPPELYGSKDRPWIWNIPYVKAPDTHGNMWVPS
#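 Recombinant human Tdp1 (E. coli-expressed, 1 nM final) preincubated with compounds 15 min at room temperature, then 5'-biotin/3'-phosphotyrosine-FITC DNA substrate (15 nM final) added for 5 min. AlphaScreen beads (10 ug/ml final) added 10 min; cleavage lowers signal.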
# L3MBTL1 inh: qHTS Assay for the Inhibitors of L3MBTL1; AlphaScreen L3MBTL1–H3K9me1 peptide binding; Potency, µM (titrated, usually from 57.1 µM), most hits filed as inhibitors; hit rate 0.66% among 230,000; further: nearly all actives have a fitted effect of over 60% in size
#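 Displacement of a biotinylated histone H3(1-15) peptide monomethylated at Lys9 (75 nM) from L3MBTL1 (50 nM) was measured by AlphaScreen after a 30 min room-temperature compound incubation; cefsulodin titration served as intraplate control.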
# RECQ1 inh conf: Confirmation qHTS Assay for Inhibitors of RecQ-Like Dna Helicase 1 (RECQ1); shares compounds with RECQ1 inh-1; RECQ1 helicase DNA unwinding, fluorescence; Potency, µM (top dose mostly 229 µM), usual class: inhibitors; hit rate 28% among 610; further: nearly all actives have a fitted effect of over 45% in size
# ADP FP counter: Counterscreen for RECQ1 Inhibitors: ADP Fluorescence Polarization Displacement Assay | shares compounds with RECQ1 inh-1 | ADP fluorescence polarization displacement counterscreen | Potency, µM (series often up to 228 µM), hits mostly inhibitors | hit rate 27% among 530; further: nearly all actives have a fitted effect of over 45% in size
# RECQ1 inh-2: Confirmation qHTS Assay for Inhibitors of RecQ-Like Dna Helicase 1 (RECQ1) - Round 2 Cherry Picks. shares compounds with RECQ1 inh-1. recombinant RECQ1 DNA unwinding, red fluorescence. Potency, µM (series often up to 119 µM), usual class: inhibitors. hit rate 15% among 1,100. AID 504841, 2011; further: nearly all actives have a fitted effect of over 50% in size
# Numbers stand for hits; . = inactive; ? = inconclusive; / = no result given; [ ] = dose if it differs, or a comment. This is one part of a sample in which hits are shown more often than they occur. Unless noted, the call rests on the fitted dose curve; in most records, active means well fitted curve in the direction sought with a large enough effect; inconclusive means small, poorly fitted or top-dose-only effect, or another doubt; inactive means no such curve, though single readings can be large; an effect the other way counts as inactive or inconclusive.
SMILES,RECQ1 inh-1,APEX1 inh,KDM4E inh,BLM helicase inh,TDP1 inh,L3MBTL1 inh,RECQ1 inh-2,others
Cc1cc2c(s1)c1cnn(Cc3ccccc3)c(=O)c1n2C,/,/,/,/,.,/,/,
Cc1ccc(C2=CC(C)(c3ccc(C)cc3)Nc3nc(C(F)(F)F)nn32)cc1 (centres undefined),?,.,.,.,.,.,.,
Cc1cc(=O)[nH]c(SCC(=O)/C=C2\N(C)c3ccccc3C2(C)C)n1,32µM,.,?,.,.,.,.,
CCc1nnc(NC(=O)c2cc(-c3ccco3)nc3ccccc23)s1,?,?,?,.,.,?,?,
Cc1cc(=O)c2c(O)c(O)ccc2o1,35µM,?,?,.,.,18µM,.,
CCN1CCN(c2cc(C)c3cc(NC(=O)/C=C/c4ccc(OCCC(C)C)cc4)ccc3n2)CC1,/,/,/,.,.,/,/,
N#Cc1ccc(NCCNCC(=O)N2N=CCC2C#N)nc1 (centres undefined),.,.,/,.,.,/,/,
CC(C)(C)c1ccc(C(=O)CS(=O)(=O)c2ccccc2)cc1,?,.,.,.,.,.,.,
COc1ccc(-n2c(C)cc(/C=C/c3nc(O)c([N+](=O)[O-])c(=O)[nH]3)c2C)cc1,?,?,.,.,?,?,?,
N#Cc1c(-c2ccc(Br)cc2)no[n+]1[O-],/,.,/,/,/,/,/,
O=C(N/N=C/c1cn(-c2cccs2)nc1-c1ccccc1)c1ccccc1Br,.,.,?,.,.,.,/,
O=C1CC(=O)CC(c2ccccc2Cl)C1,?,.,.,.,.,.,.,
O=C1ON=C(c2ccccc2)/C1=C/c1ccco1,?,?,.,.,.,28µM,.,
COc1ccc(NC(=O)Cn2c(SCc3ccc(C)cc3)nc3cccnc32)c(OC)c1,/,/,/,.,.,/,/,
Cc1noc(C)c1COc1ccc(C(=O)Nc2cccnc2)cc1,0.89µM,.,.,.,.,.,.,RECQ1 inh conf=56µM;ADP FP counter=126µM
CSc1nc2ccccc2cc1/C=C(\C#N)c1cccc(Cl)c1,13µM,.,.,.,.,.,.,
COc1cc(/C=N/NC(N)=S)ccc1OCC(=O)Nc1ccc(C)c(C)c1,.,.,?,.,.,/,/,
O=c1[nH]c(=O)n([C@@H]2O[C@H](CO)[C@@H](O)[C@H]2O)cc1Br,.,.,.,.,.,/,/,
CCN(CC)CCNC(=O)c1c(C)[nH]c(/C=C2\C(=O)Nc3ccc(F)cc32)c1C,/,/,/,.,.,/,/,
O=C(O)c1cccc(-c2ccc(/C=N/NC(=O)C3COc4ccccc4O3)o2)c1 (centres undefined),.,.,?,.,?,?,/,
